# Assay outcomes: PubChem, National Center for Advancing Translational Sciences (NCATS)
# TRPV1 ag – human TRPV1 agonism; Q8NER1; TRPV1-expressing cells, Fluo-8 calcium influx, agonist mode; activation, % at 8.33 µM; actives 0.19% (n = 320,000); in the data active = activation above about 80%; inconclusive = between about 30% and that limit; note: 0% is about no effect
#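 TRPV1-expressing cells were cultured overnight at 35.5C and loaded with Fluo-8 calcium dye for 40 to 90 min at room temperature. After a 10 s baseline, compound was added and calcium influx was read kinetically for 3 min (ex 480/em 520 nm).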
# TRPML1 inh – inhibitors of human TRPML1 channel | Q9GZU1 | TRPML1-inducible cells, Ca2+ dye fluorescence, FDSS; hits give low values; inhibition of EC80 agonist-evoked calcium signal | activity change, negative = inhibition, % (test concentration not listed) | actives 0.02% (n = 390,000); in the data active = activity change below about -50%; inconclusive = between about -30% and that limit;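 note: stimulus is agonist 54-4 at its EC80 concentration; % is set by controls: 0 for no effect and ±100 for the full control effect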
#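 TRPML1-DL cells, Tet-induced overnight (~16 h, 37 °C) at 1,500 cells/well, were loaded with Ca8 no-wash dye plus quencher for 45-90 min at room temperature. Compounds were pinned during FDSS kinetic reading; agonist 54-4 at EC80 (4 uM final) then added.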
# USP1-UAF1 inh – inhibitors of human USP1/UAF1 deubiquitinase | O94782 | recombinant USP1/UAF1, Ub-Rhodamine cleavage fluorescence | Potency, µM (series often up to 57.1 µM), for inactives: at the top dose activity change, negative = inhibition, most hits filed as inhibitors | actives 0.23% (n = 390,000); active = well fitted inhibition curve with a large enough effect; inconclusive = small, poorly fitted or top-dose-only effect; inactive = no such curve, though single readings can be large or run the other way; note: potency is the fitted concentration of half-maximal effect; % is set by controls: 0 for no effect and ±100 for the full control effect; nearly all actives have a fitted effect of over 60% in size
# Target sequence (O94782 whole entry, looked up): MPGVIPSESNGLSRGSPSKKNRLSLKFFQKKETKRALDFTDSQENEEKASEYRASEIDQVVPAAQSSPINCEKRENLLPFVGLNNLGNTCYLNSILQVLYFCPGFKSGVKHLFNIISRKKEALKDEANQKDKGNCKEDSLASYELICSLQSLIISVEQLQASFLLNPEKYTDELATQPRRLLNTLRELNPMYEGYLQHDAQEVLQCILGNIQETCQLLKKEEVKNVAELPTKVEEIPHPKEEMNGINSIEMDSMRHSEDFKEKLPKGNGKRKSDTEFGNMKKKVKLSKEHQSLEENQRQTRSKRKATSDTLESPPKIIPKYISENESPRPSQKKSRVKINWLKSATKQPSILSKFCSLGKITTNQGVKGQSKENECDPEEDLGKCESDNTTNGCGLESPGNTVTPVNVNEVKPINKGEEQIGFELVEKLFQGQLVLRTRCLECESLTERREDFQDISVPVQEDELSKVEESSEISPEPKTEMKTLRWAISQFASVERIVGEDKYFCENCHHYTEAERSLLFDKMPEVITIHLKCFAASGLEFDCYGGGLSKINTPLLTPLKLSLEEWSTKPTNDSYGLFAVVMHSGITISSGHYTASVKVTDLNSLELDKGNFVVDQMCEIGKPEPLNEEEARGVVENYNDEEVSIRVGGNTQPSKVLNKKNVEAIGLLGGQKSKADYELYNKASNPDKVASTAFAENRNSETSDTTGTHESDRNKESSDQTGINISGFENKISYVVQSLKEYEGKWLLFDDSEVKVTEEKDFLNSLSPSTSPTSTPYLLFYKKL
#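 High-throughput fluorogenic screen: 1nM USP1/UAF1 complex, Ub-Rho substrate 150nM final, 50mM HEPES pH 7.8 with 0.5mM EDTA, 0.1 mg/ml BSA, 1mM TCEP and 0.01% Tween-20.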
# TRPV1 potentiator – enhances activation of the human vanilloid receptor TRPV1; actives 0.02% (n = 320,000); TRPV1-expressing cells, Fluo-8 calcium influx, capsaicin EC20 potentiation; potentiation, % at 8.33 µM; AID 540277; Q8NER1; in the data active = potentiation above about 80%; inconclusive = between about 30% and that limit; note: 0% is about no effect
#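 Fluo-8 calcium influx in TRPV1-expressing cells, kinetic read (ex 480/em 520 nm). Compound added and read 3 min for agonist activity, followed by capsaicin at EC20 final and 2 min further read for enhancement.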
# TRPML1 ag – agonists of human TRPML1 channel; Q9GZU1; AID 624414; activation, % (test concentration not listed); actives 0.12% (n = 410,000); TRPML1-expressing cells, Ca2+ dye fluorescence, FDSS; in the data active = activation above about 50%; inconclusive = mostly about 30% to 49%; note: 0% is about no effect
#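 Kinetic FDSS Ca2+ read in Tet-induced TRPML1-DL cells (ABD Ca8 dye plus quencher, 45-90 min RT loading): baseline, then compound, then 110 s agonist window; EC80 agonist 54-4 at 4uM final added afterwards for a 110 s antagonist window.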
# Numbers without * were called inactive; u = inconclusive; x = no result given. Most compounds without a hit are left out; they make up all but 0.4% or so of the library.
SMILES,TRPV1 ag,TRPML1 inh,USP1-UAF1 inh,TRPV1 potentiator,TRPML1 ag
Cc1nn(C)cc1CN(C)C(=O)C1CCC(=O)N(CCc2cccc(F)c2)C1 (stereo not given),x,7,-16%,x,-1
COc1ccc(C(=O)Nc2ccc(C3=NNC(=O)CC3C)cc2NC(=O)c2ccc(OC)cc2)cc1 (stereo not given),84*,-6,-24%,-3,0
CC1CCN(C2=NC(=O)/C(=C/c3ccccc3F)S2)CC1,88*,-5,-7%,-4,-1
COc1ccc(/C=C(\NC(=O)c2ccc([N+](=O)[O-])cc2)C(=O)NCCCN2CCOCC2)cc1,-8,-5,-19%,10,0
O=C1S/C(=C\c2ccc(N3CCOCC3)o2)C(=O)N1Cc1ccc(F)cc1,12,3,5.6µM*,16,3
CC1=CC(C)(C)N(C(=O)CN2C(=O)CCC2=O)c2ccc(C)cc21,-4,4,-18%,2,0
COc1cccc(CCNC(=O)CCc2nnc(-c3ccc4c(c3)OCO4)o2)c1,1,-8,-15%,3,-1
N#C/C(=C\c1ccc(-c2ccc([N+](=O)[O-])cc2)o1)C(=O)Nc1nc(-c2cccs2)cs1,-2,-101*,-6%,-15,0
Cc1c(Cl)cnc(NC(=O)COC(=O)c2ccc([N+](=O)[O-])s2)c1Cl,1,-4,18µM*,1,0
O=C1NC(=S)S/C1=C/c1ccc(N2CCOCC2)o1,-1,-3,u,u,28
CC1(C(=O)NS(=O)(=O)c2ccc(Br)cc2)CCN1C(=O)CC1CCCCC1 (stereo not given),x,x,x,x,1
CC1=NN(c2ccccc2)C(c2ccco2)C1 (stereo not given),x,-12,-7%,x,1
O=C(NNC(=S)NC1CC2C=CC1C2)c1ccncc1 (stereo not given),7,5,-9%,-19,0
CC(C)c1ccc(C2N3CC4([N+](=O)[O-])CN2CC([N+](=O)[O-])(C3)C4(C)C)cc1 (stereo not given),6,9,-21%,-10,0
CCCNC(=O)COC(=O)c1c2c(nc3ccccc13)CCC2,3,31,-10%,-17,0
c1ccc2c(c1)oc1c(Nc3ccc(CN4CCOCC4)cc3)ncnc12,84*,4,-6%,-8,0
Cc1ccc(Cn2c(=N)c(C(=O)NCC3CCCO3)cc3c(=O)n4cccc(C)c4nc32)cc1 (stereo not given),82*,-4,-16%,-11,-1
CCOC(=O)N1CCN(C(=O)c2cc3c(s2)-c2c(C)cccc2OC3)CC1,u,23,-10%,-4,3
CCc1ccc(OCC(=O)Nc2ccncc2)cc1,u,10,-22%,1,0
CCC(=O)c1cc(F)c(N2CCN(C(=O)Cc3ccccc3)CC2)cc1C,91*,6,-8%,-8,0
CC(=O)OCCn1c2nc(=O)[nH]c(=O)c-2nc2cc(C)c(C)cc21,122*,-22,28µM*,-21,117*
Cc1cc(C)c2c(c1)-c1c(ssc1=S)C(C)(C)N2C(=O)CN1C(=O)c2ccccc2C1=O,-3,u,1%,4,67*
Cc1ccc(S(=O)(=O)N2CCC(=O)N(CCOCc3cccc(Cl)c3)CC2)cc1,3,24,20%,20,0
COC(=O)c1sc(-c2ccc(C(C)(C)C)cc2)cc1NC(=O)c1ccccc1C(=O)O,-2,20,28µM*,-7,2
O=C1c2ccccc2S(=O)(=O)c2cc(C(=O)N(c3ccccn3)c3ccccn3)ccc21,13,-6,-4%,-10,64*
SMILES,TRPV1 ag,TRPML1 inh,USP1-UAF1 inh,TRPV1 potentiator,TRPML1 ag
CCOC(=O)c1cc2c(=Cc3ccc(N(C)C)cc3)c3ccccc3n2[n+]1C,x,-14,16µM*,x,1
COc1ccc(C(=O)NCCc2cn3ccccc3n2)cc1,-2,x,-6%,-19,x
OC(C#CCN1CCOCC1)c1cccs1 (stereo not given),-2,18,-15%,-8,0
Cc1ccc2c(c1)C1C=CCC1C(C(=O)O)N2 (stereo not given),4,x,x,5,x
Cc1ccc(C)c(N2CCN(C(c3ccc(N(C)C)cc3)c3nnnn3C(C)(C)C)CC2)c1 (stereo not given),11,-5,0%,-10,0
COc1ccc(C(=O)OCC(=O)NC(Cc2ccccc2)C(C)=O)cc1S(=O)(=O)N1CCCC1 (stereo not given),1,21,-13%,-3,1
CCCCC(CC)CN=C(N)NC(N)=NCCCCCCN=C(N)NC(N)=NCC(CC)CCCC (stereo not given),11,-5,32µM*,-9,13
O=C(Nn1cnnc1)c1cc(Cl)cc(Cl)c1,0,-10,-13%,-4,0
CC(C)(C)c1ccc(C(=O)NCCC(=O)N2CCN(c3ncccn3)CC2)cc1,0,-14,-17%,7,69*
CCn1cc(C(=O)NCCCN(C)c2ccccc2)c(=O)c2cc(S(=O)(=O)N(C)C)ccc21,u,26,-15%,4,2
Cc1ccc(NC2=C(N3CCCCC3)C(=O)c3ccccc3C2=O)cc1,10,7,u,-2,1
Cc1nc2c(S(=O)(=O)c3ccccc3)cnn2c(C)c1C,2,-7,-17%,82*,0
C#CCNC(=O)C1CCN(c2ccc(S(=O)(=O)N3CCOCC3)cc2Cl)CC1,82*,9,-7%,-11,1
c1ccc(CN2CCN(c3ncnc4c3[nH]c3ccccc34)CC2)cc1,80*,-16,-22%,-34,-2
O=C(COC(=O)c1ccc([N+](=O)[O-])s1)Nc1ccc(Cl)cn1,-4,-1,-20%,4,0
Cc1cc(N2CCOCC2)nc(NCc2ccccc2)n1,16,-7,11%,-18,80*
O=C1C(Nc2ccccc2)=C(N2CCCCC2)C(=O)c2ccccc21,3,-4,25µM*,-7,0
O=C(O)CSc1cc(NS(=O)(=O)c2ccc(Br)cc2)c2ccccc2c1O,2,-9,35µM*,6,4
CCN1C(=O)[C@@H]2[C@@H](c3ccc(-c4ccc5c(c4)OCO5)c(OC)c3)N3CCCC[C@@]3(C(=O)OC)[C@@H]2C1=O,1,49,u,24,1
O=C(Nc1ccccc1)N1CCCN(c2nccc(C(F)(F)F)n2)CC1,87*,-10,-22%,-4,1
O=C(O)CC(C(=O)O)N1C(=O)/C(=C/c2ccc(-c3nc4ccccc4s3)o2)SC1=S (stereo not given),7,-15,28µM*,0,2
O=C(O)CCN(CCC(=O)O)c1ccc(/C=C/c2ccnc3ccccc23)cc1,x,x,x,x,20
COc1ccc(Cl)cc1NC(=O)CN(C)C(=O)c1ccc(N2CCCCC2)c([N+](=O)[O-])c1,2,-14,-16%,-7,61*
CC1(C)CSC(=NCc2ccccc2)N1C(=O)c1cccc([N+](=O)[O-])c1,12,-6,8%,-20,94*
Cc1c(Cl)cccc1N=Cc1ccc([N+](=O)[O-])s1,1,1,32µM*,6,0
